APP 5UTR inh = APP translation inhibition. SH-SY5Y APP 5'UTR-luciferase reporter, luminescence. inhibition, % at 2 µM. 190,000 compounds, 0.82% hits. AID 1285;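 active = inhibition above a set limit, derived from the sample mean plus 3 SD, cut at about 45% in these data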
IEC-6 cytotox = kills IEC-6 intestinal cells in KLF5 counter-screen. IEC-6 cytotoxicity, luminescence viability. inhibition, % at 5 µM. 290,000 compounds, 0.78% hits; in the data active = inhibition above about 22%;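 note: 0% = plate median of test compound wells and 100% = cytotoxic reference compound wells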
KLF5 inh = inhibitors of KLF5 expression; DLD-1 KLF5 promoter-luciferase reporter, luminescence; inhibition, % at 5 µM; 290,000 compounds, 0.23% hits; AID 1700;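 active = inhibition above a per-plate limit of that plate's mean compound inhibition plus 3 SD, cut at about 60% in these data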;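 note: 0% = DMSO wells and 100% = LY294002 at 200 µM; higher means less KLF5 promoter-driven luciferase light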
Ba/F3 V617F tox = loss of viability in JAK2V617F-driven Ba/F3 cells; Ba/F3 EpoR-JAK2V617F viability, ATP luminescence; inhibition, % at 5.6 µM; 220,000 compounds, 1.1% hits; AID 1446;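 active = inhibition above the campaign mean plus 3 SD over all tested compounds, cut at about 24% in these data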;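 note: cytokine-independent growth of Ba/F3 cells driven by EpoR plus mutant JAK2; 0% = DMSO-treated cells and 100% = JAK inhibitor I control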
BaF3 tox = parental Ba/F3 viability inhibition as JAK2V617F counter-screen; CellTiter-Glo ATP luminescence; inhibition, % at 5.6 µM; 220,000 compounds, 1.1% hits; AID 1486;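 active = inhibition above a per-campaign cutoff, the mean inhibition of all tested compounds plus 3 SD, cut at about 27% in these data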;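 note: 0% = DMSO wells and 100% = JAK Inhibitor I control wells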
aSyn 5UTR inh = MLPCN primary screen, SNCA 5' untranslated region; alpha-synuclein 5'UTR reporter, inhibitor activity; inhibition, % (tested at 7.5 µM); 300,000 compounds, 0.82% hits; AID 1813; in the data active = inhibition above about 60%;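 note: H4 neuroglioblastoma cells stably carrying SNCA 5'UTR luciferase fusion; 0% = DMSO wells and 100% = positive control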
BaF3 tox 2 = parental Ba/F3 viability inhibition for JAK2V617F counter-screen; shares compounds with Ba/F3 V617F tox; CellTiter-Glo luminescence; cells kept alive by added IL-3; inhibition, % at 5.6 µM; 580 compounds, 31% hits;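 active = cell growth inhibition above the hit limit set in the earlier mutant JAK2 cell screen, cut at about 27% in these data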;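 note: plate controls were DMSO-treated cells for no effect and JAK Inhibitor I control wells for full effect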
JAK2V617F conf = Ba/F3 EpoR-JAK2V617F viability loss, confirmation. shares compounds with Ba/F3 V617F tox. CellTiter-Glo luminescence. inhibition, % at 5.6 µM. 580 compounds, 66% hits. AID 1521;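 active = mean inhibition above the hit cutoff derived in the earlier primary screen, cut at about 25% in these data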;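 note: 0% = DMSO-treated cells and 100% = JAK inhibitor I control wells; higher means lower luminescence from reduced cell ATP and viability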
Starred values were filed as active, the others as inactive; . = no result given. Only some compounds are listed: those with a hit (about 2.2% of all), similar ones and a draw of the others.

SMILES	APP 5UTR inh	IEC-6 cytotox	KLF5 inh	Ba/F3 V617F tox	BaF3 tox	aSyn 5UTR inh	BaF3 tox 2	JAK2V617F conf
CN(C1CCCC1)C1CCN(C(=S)Nc2cc(F)cc(F)c2)CC1	7	6	-16	31*	20	-10	4	32*
COCCCN(C(=O)C(C)Oc1ccc(Br)cc1)c1c(N)n(Cc2ccccc2)c(=O)[nH]c1=O (centres undefined)	.	.	.	.	.	19	.	.
COc1ccccc1NC(=O)CSc1nnc(C2CCCCC2)n1-c1ccccc1	.	-3	7	30*	-2	21	-2	22
OCC1CCCC(n2cnc3c(=S)nc[nH]c32)O1 (centres undefined)	.	11	-5	24*	22	9	0	1
COc1ccc(Cn2c(C3CC3)nc3ccc(NC(C)=O)cc3c2=O)cc1	-142	0	-99	-1	3	-121	.	.
O=C(CSc1ccc2ccccc2c1)NCCc1ccc(O)c(O)c1	26	2	-13	52*	8	32	51*	93*
CCOC(=O)C1(Cc2ccccc2C(F)(F)F)CCN(C2CCN(C(C)C)CC2)CC1	9	17	-5	73*	16	.	14	42*
CCOC(=O)N1CCN(C(=O)c2ccc(NC(=O)c3ccc(C)cc3)cc2)CC1	10	5	-46	24*	14	-20	3	32*
CN1C(=O)/C(=C/c2cn(CC(=O)NCc3ccco3)c3ccccc23)NC1=S	-2	9	18	1	9	26	.	.
Cc1n[nH]c(C)c1CCCCOc1ccccc1[N+](=O)[O-]	.	10	-29	.	.	9	.	.
CC(=O)c1ccc2cccc3c2c1N=CN3C	1	-8	9	50*	11	6	-3	8
NS(=O)(=O)c1ccc(Sc2nc3ccccc3s2)c([N+](=O)[O-])c1	.	4	-24	65*	21	67*	36*	93*
COc1cccc(C(=O)O/N=C(\N)c2ccccn2)c1OC	.	-1	-137	.	.	-74	.	.
COc1ccc([N+](=O)[O-])c(S(=O)(=O)c2ccccc2)n1	.	15	26	93*	-6	-49	34*	85*
C/C(=N\Nc1cc(C)nc(-c2ccccc2O)n1)c1ccccc1	18	3	-54	-4	2	-65	.	.
O=C(CSc1ccc2ccccc2c1Br)Nc1cccc(S(=O)(=O)NC2=NCCCCC2)c1	0	15	4	33*	1	64*	3	75*
Cc1nc([N+](=O)[O-])c(Br)n1Cc1ccccc1	.	0	-17	36*	-7	-8	-9	46*
COc1cc(C(=S)N2CCCCC2)ccc1OCC(=O)Nc1ccc(F)cc1	.	0	-18	.	.	-2	.	.
COc1ccc2nc(C)cc(SCC(=O)NNC(=O)COc3ccccc3)c2c1	0	0	-6	-4	1	-8	.	.
N/C(=N\OC(=O)c1cccc(Br)c1)c1ccc(Br)cc1	5	7	7	35*	1	-96	-3	-2
CCOC(=O)Cc1csc(NC(=O)NC2(C(F)(F)F)Oc3ccc(Cl)cc3O2)n1 (centres undefined)	31	1	-44	30*	18	-37	2	44*
Cc1c(C(=O)OCC(C)C)[nH]c2c1C(=O)CC(c1cccs1)C2 (centres undefined)	59*	11	37	24*	8	48	59*	88*
N#CCSc1nnc(Nc2ccccc2)s1	11	-4	0	-2	4	-19	.	.
COc1ccc(Nc2nc(N3CCCC3)nc3ccccc23)c(OC)c1	36	10	-27	47*	18	-81	6	11
COc1cccc(C(=O)NCCNC(=O)c2ccc(C)nc2)c1	.	3	-16	.	.	-23	.	.
COc1ccc(CCNC(=O)C(NS(=O)(=O)c2ccc3c(c2)CCN3C(C)=O)C(C)C)cc1OC (centres undefined)	12	-3	-27	65*	11	22	-4	-2
NS(=O)(=O)c1ccc(NC(=O)CSc2nc3ccccc3nc2N2CCOCC2)cc1	.	-9	-11	.	.	20	.	.
CCN(CC(=O)Nc1c(F)cccc1F)C(=O)CCCNC(=O)c1ccc(Cl)cc1	.	.	.	.	.	-1	.	.
